Measurements taken from PubChem BioAssay AID624267 (The Scripps Research Institute Molecular Screening Center, 2012).
Screen size: about 360,000 compounds; about 1,400 (0.39%) were called active. Rule as the data show it: active = inhibition above about 21%; inactive = the rest. The sample as a whole holds a higher share of actives than the screen did.

Target: Receptor-interacting serine/threonine-protein kinase 2 (Homo sapiens) (UniProt O43353)
Assay: NOD2-RIPK2 binding disruptors in cells, primary screen, fluorescence, CHO cells, BLA complementation (AID 624267);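 also: 0% = vehicle only and 100% = reference blocker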
Conditions: CHO BLA complementation NOD2-RIPK2, CCF4 ratio; at 4.98 µM; active compounds read high

Sequence of Receptor-interacting serine/threonine-protein kinase 2 (Homo sapiens) (O43353 whole entry, looked up): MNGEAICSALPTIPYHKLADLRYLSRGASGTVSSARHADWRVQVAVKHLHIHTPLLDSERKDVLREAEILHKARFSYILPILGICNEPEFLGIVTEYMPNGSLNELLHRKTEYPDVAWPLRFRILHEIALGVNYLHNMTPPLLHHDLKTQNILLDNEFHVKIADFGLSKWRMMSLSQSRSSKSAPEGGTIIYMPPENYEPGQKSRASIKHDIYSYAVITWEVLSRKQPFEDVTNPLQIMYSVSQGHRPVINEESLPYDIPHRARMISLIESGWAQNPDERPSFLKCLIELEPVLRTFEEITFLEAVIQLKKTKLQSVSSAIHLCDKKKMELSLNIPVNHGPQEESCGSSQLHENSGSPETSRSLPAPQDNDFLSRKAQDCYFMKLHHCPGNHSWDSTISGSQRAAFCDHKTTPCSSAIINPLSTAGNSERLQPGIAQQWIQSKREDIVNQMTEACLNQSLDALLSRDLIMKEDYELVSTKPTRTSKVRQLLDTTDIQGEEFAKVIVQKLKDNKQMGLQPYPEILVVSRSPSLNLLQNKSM

**Q.** Which inhibition does the source give for Cc1ccccc1C(=O)NCC(c1ccco1)N1CCc2ccccc21 (centres undefined) here?
**A.** 7.15% (inactive)

**Q.** With COc1cc2[nH]c(O)c(C=O)c2cc1OC as the compound, how does the inhibition read?
**A.** -11.7% (inactive)

**Q.** How did the inhibition turn out when O=C(CSc1ncn[nH]1)Nc1nc2c(F)c(F)c(F)cc2s1 was run?
**A.** 2.77% (inactive)

**Q.** CN1CCC[C@@H]1CCO[C@](C)(c1ccccc1)c1ccc(Cl)cc1 was tested. Which inhibition did it give?
**A.** 14.6% (inactive)

**Q.** How did the inhibition turn out when CCCOC(=O)c1ccc(N2C(=O)c3ccccc3C2=O)cc1 was run?
**A.** 1.19% (inactive)

**Q.** With Cc1ccc(C(=O)CN2C(=O)NC3(CCOc4ccccc43)C2=O)s1 (centres undefined) as the compound, how does the inhibition read?
**A.** -4.27% (inactive)

**Q.** CC(=O)Oc1cccc(N2C(=O)CC(Nc3ccc(N4CCOCC4)cc3)C2=O)c1 (centres undefined) was tested. Which inhibition did it give?
**A.** -13.9% (inactive)

**Q.** Which inhibition does the source give for CNC(=S)N/N=C/c1ccc(OCc2ccccc2)c(Br)c1 here?
**A.** 33.9% (active)

**Q.** How did the inhibition turn out when CCCc1c(C(=O)Nc2ccc(F)cc2)cnn1-c1ccccc1 was run?
**A.** -3.44% (inactive)

**Q.** With CC(=O)c1cc(C#N)c(N2CC(C)OC(C)C2)nc1C (centres undefined) as the compound, how does the inhibition read?
**A.** 0.19% (inactive)

**Q.** How did the inhibition turn out when COC(=O)Cc1cc(=O)oc2c(C)c(O)ccc12 was run?
**A.** 33.2% (active)

**Q.** With O=C(CN1CCCCC1)N1c2ccccc2Sc2ccc(C(F)(F)F)cc21 as the compound, how does the inhibition read?
**A.** 1.57% (inactive)

**Q.** How did the inhibition turn out when CC(=O)Oc1ccc(C)cc1N1C(=O)c2ccc(C(=O)O)cc2C1=O was run?
**A.** -5.17% (inactive)

**Q.** With O=[N+]([O-])c1cc(S(=O)(=O)NCCc2ccccn2)ccc1Cl as the compound, how does the inhibition read?
**A.** 5.34% (inactive)

**Q.** CCc1ccc(OC2(C)CCN(CCOc3ccc(C)cc3)C2)cc1 (centres undefined) was tested. Which inhibition did it give?
**A.** 0.79% (inactive)

**Q.** For Cc1nnc(SCC(=O)NC2CCCC2)s1, which inhibition is on record?
**A.** -7.66% (inactive)

**Q.** Which inhibition does the source give for Cc1ccc(S(=O)(=O)n2cnc3ccccc32)c(C)c1 here?
**A.** 3.17% (inactive)

**Q.** For Cc1cccc(NC(=O)c2nc(S(=O)(=O)Cc3ccccc3)ncc2Cl)c1, which inhibition is on record?
**A.** 90.3% (active)

**Q.** With COc1cccc(CNC(=O)COC(=O)CN2C(=O)NC3(CCCCC3C)C2=O)c1 (centres undefined) as the compound, how does the inhibition read?
**A.** -6.08% (inactive)

**Q.** Cc1ccc(S(=O)(=O)N2CCN(C(=O)c3cc(S(=O)(=O)N4CCOCC4)ccc3F)CC2)cc1 was tested. Which inhibition did it give?
**A.** -18.2% (inactive)

**Q.** O=C(NNC(=O)C1CCC1)c1ccccc1 was tested. Which inhibition did it give?
**A.** -5.53% (inactive)

**Q.** For CN1CCN(/N=C2/C(=O)Nc3ccc([N+](=O)[O-])cc32)CC1, which inhibition is on record?
**A.** 1.73% (inactive)

**Q.** For O=C1C(=O)N(CC2COc3ccccc3O2)c2ccccc21 (centres undefined), which inhibition is on record?
**A.** 22.5% (active)

**Q.** Which inhibition does the source give for O=C1C(Cl)=C(Oc2ccccc2)C(=O)c2ccccc21 here?
**A.** 71.7% (active)

**Q.** Which inhibition does the source give for Cc1cccc2sc(N(CCCN(C)C)C(=O)CCS(=O)(=O)c3ccccc3)nc12 here?
**A.** 24.6% (active)

**Q.** Which inhibition does the source give for COc1cccc(-c2cnc(C(O)c3ccccc3OC)[nH]2)c1 (centres undefined) here?
**A.** -4.35% (inactive)

**Q.** Which inhibition does the source give for CCC1Sc2ccc(S(=O)(=O)CCC(=O)NCc3cccs3)cc2NC1=O (centres undefined) here?
**A.** -15.1% (inactive)

**Q.** How did the inhibition turn out when O=[N+]([O-])c1ccc(N2CCN(c3ccc(O)cc3)CC2)c(Cl)c1 was run?
**A.** -4.55% (inactive)

**Q.** For O=C(CSc1ncn[nH]1)Nc1nsc(-c2ccccc2)n1, which inhibition is on record?
**A.** 1.03% (inactive)

**Q.** C[C@H]1CN([C@@H](C)CO)C(=O)Cc2cc(NC(=O)Cc3ccccc3)ccc2O[C@H]1CN(C)S(=O)(=O)c1cccs1 was tested. Which inhibition did it give?
**A.** -4.34% (inactive)

**Q.** For Cc1cc2oc3ccc(NCCC4CCCN4C)cc3c(=O)c2cc1C (centres undefined), which inhibition is on record?
**A.** 41.2% (active)

**Q.** With c1csc(-c2nnc(COc3ncnc4sccc34)o2)c1 as the compound, how does the inhibition read?
**A.** 2.97% (inactive)

**Q.** Which inhibition does the source give for CC(=O)N1CCN(S(=O)(=O)c2cccc(C(=O)NC3CCC(C)CC3)c2)CC1 (centres undefined) here?
**A.** -9.28% (inactive)

**Q.** Which inhibition does the source give for CC(C)c1cc(C(=O)N/N=C/c2ccoc2)c(O)c(C(C)C)c1 here?
**A.** -15.4% (inactive)

**Q.** Which inhibition does the source give for FC(F)Oc1ccccc1C1CC(c2ccc(Br)s2)Nc2ncnn21 (centres undefined) here?
**A.** -2.05% (inactive)

**Q.** For Cc1cccc(NC(=O)Cn2c(=O)n(Cc3ccccc3)c(=O)c3c(C)c(C)sc32)c1, which inhibition is on record?
**A.** -1.85% (inactive)

**Q.** With CC(=O)Nc1ccc(C=Cc2ccc([N+](=O)[O-])cc2)cc1 as the compound, how does the inhibition read?
**A.** 23.5% (active)

**Q.** How did the inhibition turn out when CC(C)CC(=O)N=C1SC2CS(=O)(=O)CC2N1CCc1ccccc1 (centres undefined) was run?
**A.** -9.18% (inactive)

**Q.** With O=S(=O)(c1ccccc1)N(Cc1cccc(F)c1)c1ccccc1 as the compound, how does the inhibition read?
**A.** -10.2% (inactive)

**Q.** Which inhibition does the source give for Cc1ccc(CS(=O)(=O)CCC(=O)NCc2ccc(F)cc2)cc1 here?
**A.** 10.2% (inactive)

**Q.** Which inhibition does the source give for Cc1cc(C)n(CC(O)COc2ccc(C(C)(C)C)cc2)n1 (centres undefined) here?
**A.** -8.7% (inactive)

**Q.** Which inhibition does the source give for Nc1c(-c2cccc(Cl)c2)cnn1-c1cccc([N+](=O)[O-])c1 here?
**A.** -0.26% (inactive)

**Q.** How did the inhibition turn out when COc1ccc(C2CC(c3cccs3)Nc3nnnn32)cc1 (centres undefined) was run?
**A.** -2.81% (inactive)

**Q.** Which inhibition does the source give for O=C(O)c1ccc2c(c1)C(=O)N(c1ccc(/C=C/C(=O)c3ccccc3)cc1)C2=O here?
**A.** 23.8% (active)

**Q.** With CN(C)S(=O)(=O)c1cccc(C(=O)OCC(=O)N2CCCC2=O)c1 as the compound, how does the inhibition read?
**A.** -8.86% (inactive)

**Q.** CN1CCN(CCCNC(=O)c2ccc(/C=C3\Oc4ccccc4N(Cc4ccc(Cl)cc4)C3=O)cc2)CC1 was tested. Which inhibition did it give?
**A.** 33.1% (active)

**Q.** With CC(C)=CCC/C(C)=C/C(=O)O as the compound, how does the inhibition read?
**A.** 3.56% (inactive)

**Q.** With O=C(CNC(=O)c1ccccc1)NCC(=O)OCc1ccc(Cl)cc1 as the compound, how does the inhibition read?
**A.** 1.19% (inactive)

**Q.** How did the inhibition turn out when Cc1ccc(C(=O)N2CCC(n3nccc3NC(=O)Nc3cccc(F)c3)CC2)cn1 was run?
**A.** -2.88% (inactive)

**Q.** With CN(CCC(=O)Nc1cc(S(=O)(=O)N(C)C)ccc1Cl)CC(=O)Nc1ccc(F)cc1 as the compound, how does the inhibition read?
**A.** -1.55% (inactive)

**Q.** How did the inhibition turn out when Cc1cccc(-n2ncc(Cl)c(Cl)c2=O)c1 was run?
**A.** 32.6% (active)

**Q.** CC(NC(=O)c1ccc(S(=O)(=O)Nc2ccccc2)cc1)c1ccc(S(N)(=O)=O)cc1 (centres undefined) was tested. Which inhibition did it give?
**A.** 3.07% (inactive)

**Q.** For O=S(=O)(Nc1ccccn1)c1cccc(S(=O)(=O)c2ccc(Cl)cc2)c1, which inhibition is on record?
**A.** -8.24% (inactive)

**Q.** CCN(CC)S(=O)(=O)c1ccc2[nH]c(=O)cc(C(=O)N(C)C3CCS(=O)(=O)C3)c2c1 (centres undefined) was tested. Which inhibition did it give?
**A.** -6.75% (inactive)
